# Hits are enriched below; roughly 4.7% of the tested compounds scored in any of these assays.
# ADAM17 inh: ADAM17 inhibitors, primary screen, biochemical, QFRET; hit rate 0.83% among 370,000; recombinant ADAM17, EDANS/DABCYL FRET peptide cleavage; Disintegrin and metalloproteinase domain-containing protein 17 (Homo sapiens), P78536; AID 720648, 2013; inhibition, % at 6.95 µM;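 active = inhibition above the mean of compounds lying between control limits plus 3 SD, set per campaign, cut at about 8.5% in these data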;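 also: 0% = DMSO-only wells as the low control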
# rCAG binder: binders of r(CAG) RNA repeats, primary screen, biochemical, fluorescence. AID 651821, 2012. inhibition, % at 3 µM. hit rate 1.3% among 370,000. r(CAG) RNA repeat, TO-PRO-1 dye displacement fluorescence;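 active = inhibition above the plate cutoff, the mean of all test compounds on that plate plus 3 SD, cut at about 35% in these data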;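 also: 0% = DMSO alone and 100% = 100 µM mitoxantrone as full dye displacement; higher means more dye released from RNA so lower well fluorescence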
# Pemphigus Ab inh: inhibitors of pemphigus antibody binding to DSG3, primary screen, biochemical, bead-based, flow cytometry, scFv-GFP; Desmoglein-3 (Homo sapiens), P32926; DSG3-coupled beads, scFv-anti-DSG3-GFP binding; active compounds read low; binding (percent of control), % at 10 µM; hit rate 0.48% among 310,000;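 active = binding more than 3 SD below its plate's average and above zero; inconclusive = below that plate limit but binding exactly zero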;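 also: hits lower antibody fragment binding to DSG3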
# Target sequence (P32926 whole entry, looked up, the tested form may be a part): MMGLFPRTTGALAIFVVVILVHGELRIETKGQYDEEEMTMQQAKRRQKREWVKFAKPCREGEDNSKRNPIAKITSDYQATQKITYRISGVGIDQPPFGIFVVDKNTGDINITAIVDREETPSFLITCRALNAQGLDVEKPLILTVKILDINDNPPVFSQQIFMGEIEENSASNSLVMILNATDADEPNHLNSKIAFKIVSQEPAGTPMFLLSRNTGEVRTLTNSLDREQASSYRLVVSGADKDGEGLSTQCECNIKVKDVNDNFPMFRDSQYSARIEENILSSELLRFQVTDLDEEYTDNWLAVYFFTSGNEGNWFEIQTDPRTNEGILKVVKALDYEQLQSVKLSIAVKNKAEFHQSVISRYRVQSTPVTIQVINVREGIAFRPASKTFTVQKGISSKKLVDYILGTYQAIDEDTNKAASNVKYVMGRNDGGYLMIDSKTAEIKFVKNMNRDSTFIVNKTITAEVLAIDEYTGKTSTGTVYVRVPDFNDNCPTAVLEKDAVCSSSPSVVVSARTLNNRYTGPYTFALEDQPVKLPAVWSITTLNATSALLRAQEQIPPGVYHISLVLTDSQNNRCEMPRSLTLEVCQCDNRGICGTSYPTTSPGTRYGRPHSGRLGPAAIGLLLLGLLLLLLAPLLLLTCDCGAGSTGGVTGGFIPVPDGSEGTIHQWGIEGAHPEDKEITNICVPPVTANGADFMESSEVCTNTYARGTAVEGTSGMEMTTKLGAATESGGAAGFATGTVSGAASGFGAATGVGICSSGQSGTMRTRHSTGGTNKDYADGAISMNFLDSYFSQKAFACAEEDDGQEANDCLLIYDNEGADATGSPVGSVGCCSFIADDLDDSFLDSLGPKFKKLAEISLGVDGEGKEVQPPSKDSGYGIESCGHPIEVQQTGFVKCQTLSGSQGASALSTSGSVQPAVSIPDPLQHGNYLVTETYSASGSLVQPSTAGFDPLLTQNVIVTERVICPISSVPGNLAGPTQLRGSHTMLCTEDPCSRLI
# ADAM10 inh: human ADAM10 inhibitors, primary screen, biochemical, QFRET, HTS; Disintegrin and metalloproteinase domain-containing protein 10 (Homo sapiens), O14672; recombinant ADAM10, EDANS/DABCYL FRET peptide cleavage, 3 h; inhibition, % at 7 µM; hit rate 0.62% among 370,000; AID 720582, 2013;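 active = inhibition above a per-campaign cutoff equal to the mean of compounds falling between control-based bounds plus 3 SD, cut at about 20% in these data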;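 also: 0% = DMSO wells while the 100% control is not disclosed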
# proKLK7 act: proKLK7 zymogen activators, primary screen, biochemical, fluorescence intensity | activation, % at 7 µM | purified proKLK7, EDANS-DABCYL substrate fluorescence; 100% is mature enzyme control, 0% vehicle | hit rate 0.9% among 370,000 | Kallikrein-7 (Homo sapiens), P49862;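 active = activation above the mean of all tested compounds plus 3 SD, computed per campaign excluding outliers beyond control limits, cut at about 13% in these data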
# MPTP inh: mitochondrial permeability transition pore inhibitors, primary screen, biochemical, isolated mouse mitochondria, absorbance; Ca2+ swelling absorbance, 30 min; inhibition, % at 10 µM; hit rate 1.4% among 360,000; AID 602449, 2012;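 active = inhibition of 50% or more, scaled per plate between neutral and stimulator controls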;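 also: 0% = DMSO wells given calcium and 100% = 1 mM EGTA wells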
# ADAM10 confirm: human ADAM10 inhibitors, confirmation, biochemical, QFRET, triplicate | shares compounds with ADAM10 inh | ADAM10 QFRET peptide cleavage, EDANS fluorescence | inhibition, % at 6.95 µM | hit rate 1% among 2,100;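 active = inhibition above about 20% chosen separately for each screening run, limit read from the data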;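 also: 0% = DMSO wells and 100% = marimastat wells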
# ADAM17 ctr: ADAM17 inhibitors, counter-screen for ADAM10 exosite inhibitor project, biochemical, QFRET, high throughput. shares compounds with ADAM10 inh. hit rate 0.5% among 2,100. ADAM17 QFRET peptide cleavage, EDANS fluorescence. inhibition, % at 6.95 µM;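 active = mean triplicate inhibition above the solvent-only control wells' mean plus 3 SD, cut at about 12% in these data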;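 also: 0% = DMSO wells and 100% = marimastat wells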
# ADAM10 ctr: ADAM10 inhibitors, counter-screen for ADAM17 exosite inhibitor project, biochemical, FRET, human ADAM10; hit rate 47% among 2,900; shares compounds with ADAM17 inh; AID 743256, 2014; recombinant ADAM10, EDANS/DABCYL FRET peptide cleavage, 3 h; inhibition, % at 6.95 µM;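 active = mean inhibition over the triplicate runs exceeds the activity threshold set in the earlier primary screen, cut at about 20% in these data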;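 also: 0% = DMSO wells and 100% = marimastat wells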
# ADAM17 confirm: ADAM17 inhibitors, hit retest, confirmation, biochemical, QFRET peptide cleavage; shares compounds with ADAM17 inh; recombinant ADAM17, EDANS/DABCYL QFRET peptide cleavage; inhibition, % at 6.95 µM; hit rate 65% among 2,900; AID 743257, 2014;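 active = mean inhibition across replicates above the hit cutoff set in the primary screen, cut at about 8.5% in these data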;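 also: 0% = DMSO wells and 100% = marimastat wells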
# * marks the source's active call; other numbers are inactive results; i = inactive; ? = inconclusive; nt = no result shown.
SMILES,ADAM17 inh,rCAG binder,Pemphigus Ab inh,ADAM10 inh,proKLK7 act,MPTP inh,ADAM10 confirm,ADAM17 ctr,ADAM10 ctr,ADAM17 confirm
O=C(/C=C/c1ccc([N+](=O)[O-])cc1)c1ccccc(=O)c1O,12*,17,93,25*,0,2,13,4,32*,33*
O=C(CSc1nnc(Cc2cccs2)n1-c1ccc(Cl)cc1)Nc1ccc(OCc2ccccc2)cc1,14*,10,nt,26*,0,nt,13,3,23*,16*
N#Cc1cc2ccncc2c2ccccc12,-9,0,102,-48,0,-1,nt,nt,nt,nt
COc1ccccc1/C(C)=N/Oc1cc(N)cc([N+](=O)[O-])c1,15*,4,nt,27*,0,0,4,2,14,9.8*
CC(C)(C)OC(=O)CNC(=O)c1[nH]cnc1C(=O)NC(c1ccccc1)c1ccccc1,16*,-2,104,27*,-1,1,5,2,24*,14*
COc1ccc(OC)c(-c2csc(NC(=O)COC(=O)C3(C)CC3(Cl)Cl)n2)c1 (stereo not given),18*,4,101,39*,1,2,10,3,18,12*
COc1cccc(C2C3=C(N=c4s/c(=C\c5cccc(O)c5)c(=O)n42)c2ccccc2CC3)c1OC (stereo not given),2,11,78,-3,-1,6,nt,nt,nt,nt
Cc1ccc(S(=O)(=O)N(C)c2ccc(C(=O)Nc3cccc(C)n3)cc2)cc1,15*,0,nt,20*,1,0,1,0,10,8
CN(Cc1ccccc1)c1ccc(C(CC(N)=O)NC(=O)c2ccc(Br)cc2)cc1[N+](=O)[O-] (stereo not given),15*,9,101,38*,1,-1,6,1,21*,13*
C=CCC[C@@H](Cc1ccc(F)cc1)C(=O)OC[C@@H](Cc1c[nH]c2ccccc12)NC(=O)[C@H](CC=C)CC(=O)N[C@H](CO)Cc1ccccc1,3,-1,101,0,1,2,nt,nt,nt,nt
O=C(CSc1nc(=O)n2ccccc2n1)N1CCCc2ccccc21,-2,-2,107,-3,-1,0,nt,nt,nt,nt
CCOC1=C2[C@@H](CN(S(=O)(=O)c3ccc(C)cc3)[C@H]2c2cccc3ccccc23)[C@H]2C(=O)N(Cc3ccccc3)C(=O)[C@H]2C1,8.8*,12,nt,25*,0,1,8,2,21*,14*
CCOc1ccc(/C=C(\C(=O)O)c2ccc(S(=O)(=O)N3CCOCC3)s2)cc1OC,-18,10,98,-48,-2,-1,nt,nt,nt,nt
CCOc1ccc(-c2[nH]ncc2Oc2cccc(OC)c2)c(O)c1,11*,8,103,24*,0,4,7,3,35*,20*
COc1ccccc1N(Cc1ccccc1)S(=O)(=O)c1cccc(C(=O)Nc2cccc(C)n2)c1,10*,6,109,23*,-1,-2,10,3,10,9.6*
COP(=O)(O)C[C@@H]1CCc2cc(C)cc([C@H](CC(C)C)NC(=O)OCc3ccccc3)c2O1,-25,26,nt,-75,2,nt,nt,nt,nt,nt
CC(C)n1c(Oc2ccc(F)cc2)nc2c1c(=O)n(C)c(=O)n2C,-1,-2,99,-4,0,-2,nt,nt,nt,nt
O=C(Cc1ccccc1)Nc1nnc(-c2cccnc2)s1,-1,1,nt,1,0,nt,nt,nt,nt,nt
N#Cc1ccccc1NC(=O)c1ccccc1OCC(=O)Nc1ccc2c(c1)oc1ccccc12,0,4,98,-6,0,8,nt,nt,nt,nt
CN(C(=O)Nc1ccc(Cl)cc1Cl)[C@H]1c2cc(Br)ccc2OC[C@H]1CO,15*,2,98,27*,1,0,4,1,28*,12*
Cc1cc(-c2n[nH]c(=S)n2/N=C/c2ccccc2[N+](=O)[O-])n[nH]1,11*,2,93,21*,0,-1,-1,0,0,4
CCCc1cc(=O)oc2cc(C)cc(OCC(=O)NCc3ccncc3)c12,-116,-3,102,-424,3,-1,nt,nt,nt,nt
COc1ccc(C2(c3ccc(OC)cc3)NC(=O)N(CC(=O)Nc3cc(C)ccc3OC)C2=O)cc1,9.3*,6,108,22*,0,-1,7,3,33*,16*
Cc1nc2ccc(NC(=O)c3ccc(S(=O)(=O)N(C)c4ccccc4)cc3)cc2s1,16*,13,109,29*,1,6,6,2,18,13*
CNC(=O)[C@@H](NC(=O)[C@H](CC(C)C)[C@H](O)C(=O)NO)C(C)(C)C,99*,1,nt,95*,0,nt,100*,102*,106*,102*
CCCCN(C)C(=O)c1cc2cc3cc(OC)ccc3nc2o1,-347,1,96,i,1,0,nt,nt,nt,nt
COc1ccc(CN([C@H](CO)CC(C)C)S(=O)(=O)N(Cc2ccccc2)[C@H](CO)CC(C)C)cc1,23*,-4,104,43*,0,7,13,4,63*,35*
O=C(C1CCC(Cn2c(=S)[nH]c3ccccc3c2=O)CC1)N1CCN(c2ccccc2)CC1 (stereo not given),9.1*,-1,96,25*,0,6,11,3,17,7
COc1cccc(C2=Cc3ccc(F)cc3C(CC(C)=O)N2c2ccc(C#CC3(O)CCCCC3)cc2)c1 (stereo not given),-6,6,nt,-20,0,2,nt,nt,nt,nt
